In all, about 320,000 compounds went through this assay and about 2,100 (0.66%) were called active. About 53% were inconclusive and are not listed. This is one part of a sample in which actives are shown more often than they occur. Calls follow the shape of the dose curve; as a rule, active = well fitted inhibition curve with a large enough effect in the signal ratio, with a control signal flat (not every such curve was filed as active); inconclusive = small, poorly fitted or top-dose-only effect, or effect the other way, or a change in a side signal; inactive = flat fitted curve, though single readings scatter; the % refers to the signal ratio.
experiment: qHTS Assay for Lipid Storage Modulators in Drosophila S3 Cells; details: BODIPY lipid droplet fluorescence, 18-24 h, cells fed with added oleic acid; cell number change: measured here: cell count max response; series mostly up to 46.1 µM;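 as to cell number change: cells counted by Cell Tracker Red CMTPX staining in the red channel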; as to lipid storage change, negative = inhibition: % is scaled to controls: 0 for no effect and ±100 for the full control effect
How it was run: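 Laser-scanning cytometry quantifies lipid droplet accumulation (500–530 nm total intensity; droplet/cell object ratio) in oleic acid-fed (400 uM added) Drosophila S3 cells treated with a concentration series. 20 uM Triacsin C defined 100% inhibition.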
Potency is read from the fitted curve at half-maximal effect.

Compound | Potency | cell number change [%] | lipid storage change, negative = inhibition
CC(=O)Nc1ccc(S(=O)(=O)Oc2cccc(N3C(=O)C4CCCCC4C3=O)c2)cc1 (stereo not given) | inactive | 5.92 | –
O=C(Nc1cccc(Cl)c1)c1ccc2c(=O)n3c(nc2c1)CCCCC3 | inactive | -6.1 | –
C=CCN1C(=O)C(C(C)CC)NC1=S (stereo not given) | 7.31 µM (active) | -18.2 | –
Cc1ccc(Nc2nc(C(=O)N3CCC(C(=O)NCCN4CCOCC4)CC3)cs2)cc1 | inactive | – | –
CCOC(=O)C1CCCCN1Cc1ccc(C(F)(F)F)cc1 (stereo not given) | 6.51 µM (active) | -25.6 | –
Cc1cc(C)c(S(=O)(=O)NCCCn2ccnc2)cc1C | inactive | 4.74 | –
Cc1ccc(NC(=O)CCC(=O)n2nc(C)cc2C)c(C)c1 | 18.4 µM (active) | – | –
CC1CCCCN1S(=O)(=O)c1ccc2c(c1)CCN2C(=O)C1CC1 (stereo not given) | 10.3 µM (active) | -5.7 | –
O=C(Nc1ccccc1C(=O)OC1CCOC1=O)c1ccco1 (stereo not given) | inactive | 2.86 | –
O=P(O)(OCc1ccccc1)OCc1ccccc1 | inactive | 4.18 | –
COCCn1nnnc1C(c1ccccc1OC)N1CCN(c2ccccc2)CC1 (stereo not given) | inactive | 8.57 | –
Nc1nc2ccc(C(=O)Nc3ccccc3)cc2s1 | inactive | -10.8 | –
Cc1ccccc1S(=O)(=O)Cc1ccc(C(=O)NC(C)c2ccccc2)o1 (stereo not given) | inactive | – | –
O=C(CSc1nc2ccc(S(=O)(=O)N3CCOCC3)cc2[nH]1)N1CCOCC1 | 18.4 µM (active) | 8.23 | –
Cn1c(-c2ccc(F)cc2)cnc1NCc1ccc(F)cc1F | inactive | 25.6 | –
Cc1ccc(S(=O)(=O)CCC(=O)OCc2ccc(Cl)cc2)cc1 | inactive | -1.83 | –
CC(C)N(Cc1ccccc1)C(=O)COc1ccccc1 | inactive | 2.07 | –
CCn1cc(C(=O)N(C)CC(OC)OC)c(=O)c2cc(S(=O)(=O)N3CCOCC3)ccc21 | inactive | 3.42 | –
CCn1c(=N)c(S(=O)(=O)c2ccc(C)cc2)cc2c(=O)n3ccccc3nc21 | inactive | 11.4 | –
O=C(O)C1CC=CCC1C(=O)Nc1cc(Cl)ccc1Cl (stereo not given) | inactive | -10.1 | –
Cn1cc(S(=O)(=O)N2CCOCC2)cc1C(=O)Nc1ccc(Cl)cc1 | inactive | 5.48 | –
CCc1nn(CCCC(=O)NCc2ccccc2C)c(=O)c2cc3occc3n12 | inactive | -19.5 | –
CN1CCN(CC(=O)c2cc(C(C)(C)C)c(O)c(C(C)(C)C)c2)CC1 | inactive | 15.8 | –
CN(CCCCOc1ccc(F)cc1)Cc1ccccc1 | inactive | 9.09 | –

Compound | Potency | cell number change [%] | lipid storage change, negative = inhibition
COc1cccc(NC(=O)CSc2nnc3cc(C)nc(N)n23)c1 | inactive | -13.7 | –
COCCOCC(=O)Nc1ccc(S(=O)(=O)Nc2cc(C)nc(C)n2)cc1 | inactive | 21.3 | –
CCOC(=O)CC(=O)CSc1nc2c(sc(=S)n2-c2ccccc2)c(=O)[nH]1 | inactive | 3.4 | –
O=[N+]([O-])c1ccc(-c2ccc(/C=N/Nc3nc(N4CCCC4)nc(N4CCCC4)n3)o2)cc1 | inactive | -13 | –
COc1ccc(OC)c(NC(=O)CCN2C(=O)c3cccc([N+](=O)[O-])c3C2=O)c1 | inactive | 12.8 | –
CCCN=CC1=C(O)CC(c2ccccc2)CC1=O (stereo not given) | inactive | 5.05 | –
CCOc1ccccc1NC(=O)C1CCCN(S(=O)(=O)c2ccc(-n3cnnn3)cc2)C1 (stereo not given) | inactive | 20.5 | –
Cn1c(=O)oc2cc(S(=O)(=O)Nc3ccccc3)ccc21 | – | -3.03 | -3.68% [at 9.22 µM] (inactive)
COc1cc(/C=C2\C(=N)N3N=C(S(C)(=O)=O)SC3=NC2=O)ccc1OS(=O)(=O)c1ccccc1 | inactive | -27 | –
Cc1ccc(C(=O)NC(C(=O)OCc2cn3cc(Cl)ccc3n2)C(C)C)cc1 (stereo not given) | 5.17 µM (active) | 6.32 | –
Cc1c(C(=O)NCc2cccnc2)sc2nc(-c3ccccc3)cn12 | inactive | -2.88 | –
COc1ccc(/C=N/NC2=NCCCCC2)cc1 | inactive | – | –
CC(OC(=O)CNC(=O)c1ccc(Cl)cc1)C(=O)NC1CCCCC1C (stereo not given) | – | 3.37 | -18.8% [at 0.0737 µM] (inactive)
CC(C)NC(=O)C(=O)Nc1cc2c3c(c1)CCC(=O)N3CCC2 | 11.6 µM (active) | -25.7 | –
Cn1c(CC(=O)NCCO)c(Sc2ccccc2)c2ccccc21 | inactive | -10.3 | –
CCCC(O)(CCC)C(=O)NN(C(=O)CCl)c1cccc(C)c1 | 20.6 µM (active) | -4.84 | –
Cc1ccc(NC(=O)Cc2nn(C)c(=O)c3ccccc23)cc1F | inactive | – | –
Cc1ccc(OCc2ccc(-c3ccccc3)cc2)c([N+](=O)[O-])n1 | inactive | – | –
CCc1nnc(NC(=O)C2CCN(S(=O)(=O)Cc3ccccc3)CC2)s1 | inactive | -9.95 | –
CCOC(=O)CSc1ccc(S(=O)(=O)N(C)C2CCCCC2)cc1[N+](=O)[O-] | 25.9 µM (active) | -12.4 | –
CCOC(=O)c1c(C)nc2c3ccccc3ccn12 | inactive | -20.3 | –
O=C(Nc1cccnc1)c1ccc2c(c1)C(=O)N(CC1CCCO1)C2=O (stereo not given) | inactive | 5.85 | –
O=c1[nH]c2ccccc2nc1C(F)(F)F | inactive | 17.1 | –
Cc1cc(C)n(-c2nnc(C)n2/N=C/c2ccccc2F)n1 | inactive | 19.1 | –
